Experimental findings from PubChem BioAssay (NCI) are described below.

The panel holds about 79,000 compounds, 15% with a hit somewhere; the sample as a whole holds those more often. Unmarked numbers belong to inactive results. Active and inactive are the calls of the source. Cut-off read from the data, not from the text of the source: active = growth inhibition above about 70%; inactive = the rest.

A short description of experiment [1]: NCI Yeast Anticancer Drug Screen. Data for the rad50 strain (AID 155).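 Note: 0% = growth of vehicle-only cultures of the same strain.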 Conditions: S. cerevisiae rad50 strain growth inhibition, active compounds read high. The gist of the method:
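DNA repair mutant yeast, compound exposure, growth read-out; inhibition is taken relative to vehicle.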

Experiment [2] can be described thus: NCI Yeast Anticancer Drug Screen. Data for the mec2-1 strain (AID 157). Conditions: S. cerevisiae mec2-1 strain, active compounds read high. The gist of the method:
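Growth inhibition is read against vehicle-treated controls after compound exposure of the mec2-1 yeast strain, which is defective in DNA damage repair or cell cycle control.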

The nature of experiment [3]: NCI Yeast Anticancer Drug Screen. Data for the sgs1 mgt1 strain (AID 161).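 Note: 0% = growth of cultures given vehicle only.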 As to conditions: S. cerevisiae sgs1 mgt1 strain, active compounds read high. The gist of the method:
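Growth of a repair-deficient yeast mutant was monitored after compound treatment and expressed as inhibition relative to vehicle-treated cultures.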

The nature of experiment [4]: NCI Yeast Anticancer Drug Screen. Data for the cln2 rad14 strain (AID 165).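 Note: 0% = growth equal to vehicle treated cultures.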 Conditions: S. cerevisiae cln2 rad14 strain, active compounds read high. In a few lines:
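Growth inhibition, relative to vehicle-treated controls, is the read-out. The test organism is a yeast strain with defined genetic alterations, cln2 rad14.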

Experiment [5] is described as follows: NCI Yeast Anticancer Drug Screen. Data for the bub3 strain (AID 167). As to conditions: S. cerevisiae bub3 mutant strain, active compounds read high. The gist of the method: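 In this screen, a yeast mutant lacking normal mitotic checkpoint function is challenged with compound. Relative growth versus vehicle gives the inhibition value.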
A short description of experiment [6]: NCI Yeast Anticancer Drug Screen. Data for the mlh1 rad18 strain (AID 175). Conditions: S. cerevisiae mlh1 rad18 strain growth inhibition, active compounds read high. The gist of the method:
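Cells of a genetically altered yeast strain, deficient in DNA damage repair, were treated with compound. Their growth was then compared with that of vehicle-treated cultures to give inhibition.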

[7] abbreviates: at 5.0 µM (retest, dose inferred, filed as 0.5).
Where [8] appears, read: at 50.0 µM (retest, dose inferred, filed as 5.0).

For the compound `CCCCN(CCCC)CN1C(=O)/C(=C/c2ccc(NC(C)=O)cc2)NC1=S`, the growth inhibition in experiment [1] (setting [7]) was 7%; in experiment [1] (setting [8]), 62%; in experiment [1] (at 50.0 µM) it was 78% (active); in experiment [2] (setting [7]), -7%; in experiment [2] (setting [8]), 64%; in experiment [2] (at 50.0 µM), 79.6% (active). For the same compound, the growth inhibition was -1% in experiment [3] (setting [7]); 64% in experiment [3] (setting [8]); 79.9% (active) in experiment [3] (at 50.0 µM); -2% in experiment [4] (setting [7]); 63% in experiment [4] (setting [8]); 79.8% (active) in experiment [4] (at 50.0 µM). For the same compound, the growth inhibition in experiment [5] (setting [7]) was -15%; in experiment [5] (setting [8]), 53%; in experiment [5] (at 50.0 µM), 72.7% (active); in experiment [6] (setting [7]), -3%; in experiment [6] (setting [8]), 79% (active); in experiment [6] (at 50.0 µM), 86.2% (active).
`O=C1CSC(=Nc2ccc(F)cc2F)N1Cc1cccs1`: the growth inhibition in experiment [1] (setting [7]) was 44%; in experiment [1] (setting [8]), 92% (active); in experiment [1] (at 50.0 µM), 80.2% (active); in experiment [2] (setting [7]) it was 36%; in experiment [2] (setting [8]), 98% (active); in experiment [2] (at 50.0 µM) it was 78.2% (active). The growth inhibition in experiment [3] (setting [7]) was 39%; in experiment [3] (setting [8]) it was 98% (active); in experiment [3] (at 50.0 µM) it was 90.5% (active); in experiment [4] (setting [7]) it was 25%; in experiment [4] (setting [8]), 63%; in experiment [4] (at 50.0 µM), 50.1%. Moreover, the growth inhibition in experiment [5] (setting [7]) was 41%; in experiment [5] (setting [8]), 61%; in experiment [5] (at 50.0 µM), 86.2% (active); in experiment [6] (setting [7]) it was 47%; in experiment [6] (setting [8]) it was 98% (active); in experiment [6] (at 50.0 µM), 84.6% (active).
For the compound `Cc1ccc2ccc3c(CCN(C)C)cc4c(c3c2c1O)OCO4`, the growth inhibition in experiment [1] (setting [7]) is -1%; in experiment [1] (setting [8]), 22%; in experiment [1] (at 50.0 µM), 90.8% (active); in experiment [2] (setting [7]), -4%; in experiment [2] (setting [8]) it was 57%; in experiment [2] (at 50.0 µM) it was 67.3%. Also, the growth inhibition was -1% in experiment [3] (setting [7]); 75% (active) in experiment [3] (setting [8]); 91.2% (active) in experiment [3] (at 50.0 µM); -1% in experiment [4] (setting [7]); 64% in experiment [4] (setting [8]); 95.2% (active) in experiment [4] (at 50.0 µM). The growth inhibition was -2% in experiment [5] (setting [7]); 86% (active) in experiment [5] (setting [8]); 92.5% (active) in experiment [5] (at 50.0 µM); -5% in experiment [6] (setting [7]); 53% in experiment [6] (setting [8]); 94.3% (active) in experiment [6] (at 50.0 µM).
With `CC(C)c1cc2c(cc1O)C[C@@]1(O)CCCC(C)(C)C1CC2` (stereo not given in full), the growth inhibition in experiment [1] (setting [7]) is 8%; in experiment [1] (setting [8]), 97% (active); in experiment [1] (at 50.0 µM) it was 90.6% (active); in experiment [2] (setting [7]), 3%; in experiment [2] (setting [8]) it was 97% (active); in experiment [2] (at 50.0 µM) it was 92.3% (active). Further, the growth inhibition in experiment [3] (setting [7]) was 3%; in experiment [3] (setting [8]) it was 92% (active); in experiment [3] (at 50.0 µM) it was 91.2% (active); in experiment [4] (setting [7]), -16%; in experiment [4] (setting [8]), 96% (active); in experiment [4] (at 50.0 µM), 90% (active). The growth inhibition in experiment [5] (setting [7]) is 7%; in experiment [5] (setting [8]), 96% (active); in experiment [5] (at 50.0 µM), 91.2% (active); in experiment [6] (setting [7]), 10%; in experiment [6] (setting [8]), 95% (active); in experiment [6] (at 50.0 µM), 90.2% (active).
Regarding `O=[N+]([O-])c1ccc(-c2ccc(-c3csc(Nc4ccccc4)n3)o2)cc1`, the growth inhibition in experiment [1] (setting [7]) was 42%; in experiment [1] (setting [8]) it was 96% (active); in experiment [1] (at 50.0 µM), 93.2% (active); in experiment [2] (setting [7]), 96% (active); in experiment [2] (setting [8]), 98% (active); in experiment [2] (at 50.0 µM) it was 93.4% (active). In addition, the growth inhibition is 44% in experiment [3] (setting [7]); 97% (active) in experiment [3] (setting [8]); 92.6% (active) in experiment [3] (at 50.0 µM); 63% in experiment [4] (setting [7]); 97% (active) in experiment [4] (setting [8]); 90.8% (active) in experiment [4] (at 50.0 µM). The growth inhibition in experiment [5] (setting [7]) is 97% (active); in experiment [5] (setting [8]) it was 98% (active); in experiment [5] (at 50.0 µM), 93% (active); in experiment [6] (setting [7]), 98% (active); in experiment [6] (setting [8]), 97% (active); in experiment [6] (at 50.0 µM), 90.5% (active).
